From PubChem BioAssay (EPA / NIEHS)
Values joined by “and” are separate entries in the source; they are usually repeats but may differ in a detail not shown here. Identical values can stand only once. Some compounds were tested as several samples or in several runs, with calls that do not always agree. Active and inactive are the calls of the source. How the source made its calls: active means hit-call score of the fitted dose curve at least 0.9, where 1 is the maximum; inactive means score below 0.9.

read-out: Plasminogen activator inhibitor-1 (PAI1), SERPINE1 (gene 5054); test: BSK_BE3C_PAI1: BioMAP Diversity Plus: BE3C Assay for Plasminogen activator inhibitor-1 (PAI1) Biomarker Activity (AID 2283037); settings: primary human bronchial epithelial cells; actives raise or lower the signal
Protocol: BSK_BE3C is a cell-based, multiplexed-readout assay that uses bronchial epithelial cell, a human lung primary cell, with measurements taken at 24 hours after chemical dosing in a 96-well plate.BSK_BE3C_PAI1 is an assay component measured in the BSK_BE3C assay. It measures PAI-1 antibody related to regulation of gene expression using ELISA technology.Data from the assay component BSK_BE3C_PAI1 was analyzed into 1 assay endpoint. This assay endpoint, BSK_BE3C_PAI1, was analyzed with bidirectional fitting relative to DMSO as the negative control and baseline of activity. Using a type of binding reporter, gain or loss-of-signal activity can be used to understand changes in the signaling as they relate to the gene SERPINE1. Furthermore, this assay endpoint can be referred to as a primary readout, because this assay has produced multiple assay endpoints where this one serves a signaling function. To generalize the intended target to other relatable targets, this assay endpoint is annotated to the cytokine intended target family, where the subfamily is plasmogen activator inhibitor.
The levels of cell surface (or secreted, indicated by the prefix "s") biomarker endpoints were measured by ELISA. Overt cytotoxicity to cells in confluent adherent cultures (all systems other than the BT system) was assessed by measuring total protein levels using sulforhodamine B (SRB) staining in parallel cultures at the time of biomarker measurements, indicated as SRB endpoints. For proliferation assays for adherent cell types, individual cell types are cultured at sub-confluence and relative cell numbers quantified by SRB staining at time points optimized for each system (48 h: 3C and CASM3C systems; 72 h: BT and HDF3CGF systems; 96 h: SAg system). SRB was performed by staining cells with 0.1% SRB after fixation with 10% TCA and reading wells at 560 nm.Viability and proliferation of PBMC (T cells) was quantified by Alamar Blue reduction for the SAg and BT systems. For PBMC viability (referred to as PBMC Cytotoxicity within the assay endpoint names), cells were plated (75,000/well in a 96-well plate) and then chemical samples added for 1 h before addition of activators, SEB and TSST-1 (20 ng/mL final concentration each). Cells were incubated for 90 h. Then, Alamar Blue (20 uL/well) (Invitrogen, Cat DAL1100) was added for 6 h, and the plates were read with a fluorescence microplate reader at 546/580 nm (excitation/emission). For PBMC proliferation, cells were plated and activated as above but incubated for only 16 h prior to addition of Alamar Blue. Plates were read after 6 h.

SMILES | outcome | AC50
CCCCCCCCCCCCCCCCCC[N+](C)(C)Cc1ccccc1 | inactive | –
O=C1OC2(c3ccccc31)c1cc(I)c(O)c(I)c1Oc1c2cc(I)c(O)c1I | – | 4.07 µM (active)
CCCCC(CC)C(=O)OCCOCCOCCOCCOC(=O)C(CC)CCCC (stereo not given) | inactive | –
CC1=NN(c2ccccc2)C(=O)C1 | inactive | –
CC(C)(C)c1ccc(O)c(O)c1 | inactive | –
COc1cc(OC)nc(NC(=O)NS(=O)(=O)Nc2ccccc2C(=O)N(C)C)n1 | inactive | –
OCC(CO)(CBr)CBr | inactive | –
O=C(CCCN1CCC(O)(c2ccc(Cl)cc2)CC1)c1ccc(F)cc1 | inactive | –
NC(=NCCCCCCN=C(N)/N=C(\N)Nc1ccc(Cl)cc1)/N=C(\N)Nc1ccc(Cl)cc1 | – | 1.46 µM (active)
COC1=CC(=O)C[C@@H](C)[C@]12Oc1c(Cl)c(OC)cc(OC)c1C2=O | inactive | –
CC[N+](CC)(CC)Cc1ccccc1 | inactive | –
O=P(O)(O)CCC(F)(F)C(F)(F)C(F)(F)C(F)(F)C(F)(F)C(F)(F)F | inactive | –
O=C1c2ccc(O)c(O)c2C(=O)c2c(O)ccc(O)c21 | inactive | –
CC(=O)Nc1ccc(O)cc1 | inactive | –
Cc1[nH]nc2c1N=C(c1ccccc1Cl)c1cc([N+](=O)[O-])ccc1N2 | – | 1.62 µM (active)
O=C(c1ccccc1)c1ccccc1 | inactive | –
CCCCC=O | inactive | –
Cc1cccc2c1ccc1ccccc12 | inactive | –
CCCCCCCCCCCCOS(=O)(=O)O | – | 33.3 µM (active)
Clc1ccc(Nc2nnc(Cc3ccncc3)c3ccccc23)cc1 | – | 3.84 µM (active)

SMILES | outcome | AC50
O=P(O)(O)CCC(F)(F)C(F)(F)C(F)(F)C(F)(F)C(F)(F)C(F)(F)C(F)(F)C(F)(F)F | inactive | –
CN(Cc1cnc2nc(N)nc(N)c2n1)c1ccc(C(=O)N[C@@H](CCC(=O)O)C(=O)O)cc1 | inactive | 2.71 µM (active)
C=COC(=O)C(C)(C)CCCCCC | – | 29.4 µM (active)
COCN(COC)c1nc(N(COC)COC)nc(N(COC)COC)n1 | inactive | –
O=C(O)CCC(F)(F)C(F)(F)C(F)(F)C(F)(F)C(F)(F)F | inactive | –
COc1cccc(O)c1 | inactive | –
Cc1ccc(N=Nc2c(O)ccc3ccccc23)c(C)c1 | – | 10 µM (active)
Oc1c(Cl)cc(Cl)cc1Sc1cc(Cl)cc(Cl)c1O | – | 4.59 µM (active)
CCCCCCCCCCCC | – | 9.17 µM (active) and 6.53 µM (active)
O=C(O)CCC(F)(F)C(F)(F)C(F)(F)C(F)(F)C(F)(F)C(F)(F)F | inactive | –
CCC(C)c1ccccc1O (stereo not given) | inactive | –
CCCCC(CC)C(=O)O (stereo not given) | inactive | –
C=CC(C)(CCC=C(C)C)OC(C)=O (stereo not given) | inactive | –
OCCN1CN(CCO)CN(CCO)C1 | inactive | –
CCOC(=O)CN[C@@H](C(=O)N1CC[C@H]1C(=O)NCc1ccc(/C(N)=N/O)cc1)C1CCCCC1 | inactive | –
O=C1NS(=O)(=O)c2ccccc21 | inactive | –
CN(CCO)S(=O)(=O)C(F)(F)C(F)(F)C(F)(F)C(F)(F)C(F)(F)C(F)(F)C(F)(F)C(F)(F)F | inactive | –
O=C(O)C(F)(F)OC(F)(F)C(F)(F)OC(F)(F)C(F)(F)OC(F)(F)C(F)(F)C(F)(F)C(F)(F)F | – | 4.78 µM (active) and 4.58 µM (active)
CCCCCCCCCCCCCCC | inactive | –
